Test [1] can be described thus: qHTS assay to identify small molecule antagonists of the retinoid acid receptor (RAR) signaling pathway - cell viability counter screen (AID 1159551). Also: nearly all actives have a fitted effect of over 35% in size. Also: potency is read from the fitted curve at half-maximal effect. The method in brief: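 Luminescent ATP quantitation (CellTiter-Glo) gave cell viability in C3RL4 cells exposed to test chemicals for 6 h at 37 C alongside 1 uM final retinol.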
For orientation: In qHTS, concentration-response curves come from the screen itself.

The nature of test [2]: qHTS assay to identify small molecule antagonists of the retinoic acid receptor (RAR) signaling pathway (AID 1159552; also: nearly all actives have a fitted effect of over 50% in size; also: potency is read from the fitted curve at half-maximal effect). The essentials:
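Antagonism of retinol-induced RARE reporter activity was measured in C3RL4 cells. Exposure to compounds and 1 uM final retinol lasted 6 hr at 37 C, with luminescence as endpoint.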

A short description of test [3]: qHTS assay to identify small molecule antagonists of the estrogen related receptor (ERR) signaling pathway from Tox21 library - cell viability counter screen (AID 1224834). Also: nearly all actives have a fitted effect of over 30% in size. Also: potency is read from the fitted curve at half-maximal effect. The essentials:
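Fluorescence from CellTiter-Fluor gives the viability read-out, taken 30 min after reagent addition. Before that, ERR cells seeded 6 h earlier were incubated with compounds for 17.5 h at 37 C.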

The target of test [4] is Luciferin 4-monooxygenase (Photinus pyralis) (UniProt P08659). The experiment in a line: qHTS assay to identify small molecule inhibitors of firefly luciferase (AID 1224835). Also: nearly all actives have a fitted effect of over 25% in size. Also: potency is read from the fitted curve at half-maximal effect. The essentials:
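Quantitative HTS format; KM concentrations of both substrates. Purified P. pyralis FLuc activity quantified from luminescence images.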

The target in test [5] is Nuclear receptor subfamily 1 group I member 3 (Homo sapiens) (UniProt Q14994). The experiment in a line: qHTS assay to identify small molecule agonists of the constitutive androstane receptor (CAR) signaling pathway (AID 1224839).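 Also: HepG2 cells stably carrying human CAR and a CYP2B6 luciferase reporter; series mostly up to about 92 µM; nearly all actives have a fitted effect of over 15% in size.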 The essentials:
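Readout: firefly luciferase luminescence via ONE-Glo. System: HepG2 double-stable for hCAR and CYP2B6-2.2kb. Conditions: 15-point compound titration, PK11195 at 0.75 uM final, 24 h incubation.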

A short description of test [6]: qHTS assay to identify small molecule antagonists of the estrogen related receptor signaling pathway with the pleiotropic PPARgamma coactivator (PGC) from Tox21 10K library (AID 1224841; call rule not given here; also: actives are mostly falling curves and most rising ones were filed inactive; nearly all actives have a fitted effect of over 50% in size; also: potency is read from the fitted curve at half-maximal effect). The method in brief:
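PGC/ERR cell line, 2,000 cells/well; 6 h pre-incubation 37 C/5% CO2; compounds (DMSO) pinned in; 18 h, 37 C; One-Glo, 30 min RT; luminescence.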

Test [7] is described as follows: qHTS assay to identify small molecule agonists of the estrogen related receptor signaling pathway with the pleiotropic PPARgamma coactivator (PGC) from Tox21 10K library (AID 1224842). Also: nearly all actives have a fitted effect of over 15% in size. The method in brief: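 PGC/ERR reporter cells (NTP line) were seeded 2,000 per well, rested 6 h at 37 C/5% CO2, then pin-dosed with compounds in DMSO for 18 h at 37 C; luciferase read by One-Glo luminescence after 30 min at room temperature.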

Test [8] deals with Thyrotropin receptor (Homo sapiens) (UniProt P16473). The experiment in a line: qHTS assay to identify small molecule agonists of the thyroid stimulating hormone receptor (TSHR) signaling pathway (AID 1224843; calls by dose curve; also: nearly all actives have a fitted effect of over 45% in size; also: potency is read from the fitted curve at half-maximal effect). The method in brief:
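Cell line HEK293 with TSHR; density 800/well. Exposure 30 min RT. Readout HTRF cAMP (cAMP-d2/anti-cAMP-cryptate), 1 h RT before reading.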

A short description of test [9]: qHTS assay to identify small molecule agonists of the hypoxia (HIF-1) signaling pathway - cell viability counter screen (AID 1224844; calls by dose curve; also: nearly all actives have a fitted effect of over 50% in size; also: potency is read from the fitted curve at half-maximal effect). The essentials: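 ME-180 HRE-bla cells, 2,000/well, 0.5% dialyzed FBS; 5 hr settle, 17 hr compound at 37C/5% CO2; CCF4-AM reporter read first, then CellTiter-Glo luminescence after 30 min RT.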
Test [10] is described as follows: qHTS assay to identify small molecule agonists of the constitutive androstane receptor (CAR) signaling pathway - cell viability counter screen (AID 1224836). Also: nearly all actives have a fitted effect of over 45% in size. Also: potency is read from the fitted curve at half-maximal effect. The method in brief:
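Double-stable HepG2 hepatoma cells (hCAR plus CYP2B6-2.2kb) are treated for 23 h at 37 C with test compounds in 15-point concentration series. PK11195 at 0.75 uM final is co-added. Cell viability is quantified by CellTiter-Fluor.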

Test [11] is described as follows: qHTS assay to identify small molecule antagonists of the constitutive androstane receptor (CAR) signaling pathway - cell viability counter screen (AID 1224837). Also: nearly all actives have a fitted effect of over 45% in size. Also: potency is read from the fitted curve at half-maximal effect. The method in brief:
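HepG2-CYP2B6-hCAR cells, 2500/well, 4 hr pre-incubation; compound titration, 15 conc.; CITCO 50 nM final; 23 hr, 37 C/5% CO2; CellTiter-Fluor, fluorescence intensity.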

Test [12] addresses Nuclear receptor subfamily 1 group I member 3 (Homo sapiens) (UniProt Q14994). The experiment in a line: qHTS assay to identify small molecule antagonists of the constitutive androstane receptor (CAR) signaling pathway (AID 1224838).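 Also: HepG2 cells stably expressing hCAR with CYP2B6 luciferase reporter stimulated by CITCO; nearly all actives have a fitted effect of over 40% in size.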 Also: potency is read from the fitted curve at half-maximal effect. The essentials: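 HepG2-CYP2B6-hCAR cells; 4 h pre-incubation; cpd (15 conc) + CITCO 50 nM final; 24 h, 37 C/5% CO2; ONE-Glo, luminescence.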
The nature of test [13]: qHTS assay to identify small molecule antagonists of the estrogen related receptor signaling pathway with the pleiotropic PPARgamma coactivator (PGC) from Tox21 10K library - cell viability counter screen (AID 1224840; active = well fitted cell-killing curve with a large enough effect in the repeat runs, not every such curve was filed as active; also: nearly all actives have a fitted effect of over 40% in size; also: potency is read from the fitted curve at half-maximal effect). The essentials:
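PGC/ERR cells, 2,000/well; 6 h pre-incubation 37 C/5% CO2; cpd in DMSO via pin tool; 17.5 h 37 C; CellTiter-Fluor, 30 min; fluorescence.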

Test [14] can be described thus: qHTS assay to identify small molecule agonists of the retinoic acid receptor (RAR) signaling pathway (AID 1159553). The essentials: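 Luminescence from a RARE-driven luciferase reporter in C3RL4 cells served as the read-out, measured after 30 min with detection reagent at room temperature. Compounds in DMSO were applied for 6 hr at 37 C following overnight seeding.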

Structures are written as SMILES. Inconclusive results are not listed. Unmarked numbers belong to inactive results. Calls of active or inactive are those of the source. Unless noted, calls follow the shape of the dose curve; as a rule, active = well fitted curve in the direction sought with a large enough effect in the repeat runs; inconclusive = weak or mixed curves; inactive = no such curve, though single readings can be large; an effect the other way counts as inactive or inconclusive.

Chain of Nuclear receptor subfamily 1 group I member 3 (Homo sapiens) (Q14994 whole entry, looked up): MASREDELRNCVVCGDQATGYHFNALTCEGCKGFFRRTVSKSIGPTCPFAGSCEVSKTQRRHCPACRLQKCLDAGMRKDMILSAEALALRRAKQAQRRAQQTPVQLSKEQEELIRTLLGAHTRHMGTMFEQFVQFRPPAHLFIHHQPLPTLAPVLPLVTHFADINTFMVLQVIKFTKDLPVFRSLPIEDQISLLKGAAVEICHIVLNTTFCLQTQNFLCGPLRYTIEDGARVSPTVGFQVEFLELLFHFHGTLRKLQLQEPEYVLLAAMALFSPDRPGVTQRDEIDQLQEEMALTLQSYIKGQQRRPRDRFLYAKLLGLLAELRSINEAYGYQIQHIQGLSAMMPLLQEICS
Chain of Thyrotropin receptor (Homo sapiens) (P16473 whole entry, looked up): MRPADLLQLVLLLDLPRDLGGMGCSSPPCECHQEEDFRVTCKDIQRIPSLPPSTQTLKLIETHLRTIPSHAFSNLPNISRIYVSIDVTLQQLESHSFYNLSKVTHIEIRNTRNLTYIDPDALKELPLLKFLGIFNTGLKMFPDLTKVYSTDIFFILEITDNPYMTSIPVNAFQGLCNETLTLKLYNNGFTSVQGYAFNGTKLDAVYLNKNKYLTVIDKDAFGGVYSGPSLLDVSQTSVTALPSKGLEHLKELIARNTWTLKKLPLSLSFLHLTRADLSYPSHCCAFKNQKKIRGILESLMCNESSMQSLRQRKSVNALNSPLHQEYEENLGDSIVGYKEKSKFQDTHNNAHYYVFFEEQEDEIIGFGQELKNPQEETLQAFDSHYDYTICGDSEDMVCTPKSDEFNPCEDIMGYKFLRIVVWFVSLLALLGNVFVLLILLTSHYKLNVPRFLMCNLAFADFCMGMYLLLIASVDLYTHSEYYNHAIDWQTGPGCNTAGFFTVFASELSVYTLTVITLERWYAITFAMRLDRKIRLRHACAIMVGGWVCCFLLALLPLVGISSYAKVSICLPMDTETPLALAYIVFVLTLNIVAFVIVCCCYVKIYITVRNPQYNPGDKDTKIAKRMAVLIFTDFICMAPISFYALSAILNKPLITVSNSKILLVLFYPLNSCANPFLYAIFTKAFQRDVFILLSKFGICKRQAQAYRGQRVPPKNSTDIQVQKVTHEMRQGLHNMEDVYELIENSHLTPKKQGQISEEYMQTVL
Chain of Luciferin 4-monooxygenase (Photinus pyralis) (P08659 whole entry, looked up): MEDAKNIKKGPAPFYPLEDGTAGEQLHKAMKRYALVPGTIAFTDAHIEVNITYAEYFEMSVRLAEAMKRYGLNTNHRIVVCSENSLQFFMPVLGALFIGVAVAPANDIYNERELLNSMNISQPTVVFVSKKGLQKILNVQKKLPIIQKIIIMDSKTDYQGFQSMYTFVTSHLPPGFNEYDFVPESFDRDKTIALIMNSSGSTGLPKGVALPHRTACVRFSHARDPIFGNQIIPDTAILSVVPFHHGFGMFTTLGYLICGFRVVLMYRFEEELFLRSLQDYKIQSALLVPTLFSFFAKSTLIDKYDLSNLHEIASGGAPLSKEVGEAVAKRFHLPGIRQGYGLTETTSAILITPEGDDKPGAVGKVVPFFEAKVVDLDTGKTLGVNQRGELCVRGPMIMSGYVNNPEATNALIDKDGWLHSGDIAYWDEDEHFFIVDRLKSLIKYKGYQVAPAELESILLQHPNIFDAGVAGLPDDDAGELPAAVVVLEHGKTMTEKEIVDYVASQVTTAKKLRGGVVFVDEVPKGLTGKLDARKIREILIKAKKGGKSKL

Regarding `C[C@@H](NCCCc1cccc(C(F)(F)F)c1)c1cccc2ccccc12`, the Potency in test [1] is 33.5 µM (active); in test [2], 29.8 µM (active); in [3] it was 29.8 µM (active); in test [9] it was 23.9 µM (active). Moreover, the Potency result in test [4], in test [5], in [6], in [7] and in [8] was “inactive” in each case.

For the compound `CCc1cc(SCc2sc(-c3ccc(C(F)(F)F)cc3)nc2CN2CCN(c3ccc(OC)cc3)CC2)ccc1OCC(=O)O`, the Potency entry in test [1], in [4], in [10], in test [11], in [12] and in [5] was “inactive” in each case. The Potency result in [7] is “inactive”. Also, the Potency in test [2] is 61.1 µM (active); in [13], 34.4 µM (active); in test [9], 3.89 µM (active).

For `CCCCC(CC)CN=C(N)NC(N)=NCCCCCCN=C(N)NC(N)=NCC(CC)CCCC` (stereo not drawn), the Potency is 29.8 µM (active) in [1]; 11.9 µM (active) in [2]; 26.6 µM (active) in [10]; 23.7 µM (active) in test [11]; 16.8 µM (active) in test [13]; 23.7 µM (active) in [6]. Moreover, the Potency in test [9] is 23.9 µM (active). Besides, the Potency entry in [4] was “inactive”.

Turning to `CC[C@@]1(O)C(=O)OCc2c1cc1n(c2=O)Cc2c-1nc1ccccc1c2/C=N/OC(C)(C)C`, the Potency entry in test [1], in test [4], in test [5], in test [13], in test [7] and in test [8] was “inactive” each time. Moreover, the Potency in [2] was 0.119 µM (active); in [12], 0.0376 µM (active); in [6], 4.73 µM (active).

As for `CCN(CCC#N)c1ccc(N=Nc2c(Cl)cc([N+](=O)[O-])cc2Cl)cc1`, the Potency entry in [1], in test [2], in test [12], in [5], in test [6] and in test [7] was “inactive” in each case. Moreover, the Potency entry in test [9] was “inactive”. Moreover, the Potency in test [3] was 15.4 µM (active); in test [4], 63.3 µM (active).

Turning to `O=c1[nH]sc2cc(Cl)ccc12`, the Potency result in test [1], in test [2], in test [10], in test [11], in test [5] and in [13] was “inactive” each time. For the same compound, the Potency entry in test [7] and in test [8] was “inactive” each time. The Potency is 17.4 µM (active) in test [4], 0.001 µM (active) in test [12] and 0.535 µM (active) in test [9].

As to `Nc1cc(C(F)(F)F)ccc1S`, the Potency entry in test [1], in test [10], in test [11], in test [5], in test [13] and in test [7] was “inactive” throughout. Further, the Potency entry in [9] is “inactive”. Besides, the Potency in test [2] was 6.68 µM (active).

Regarding `CCCN(CCC)C(=O)C(CCC(=O)OCCCN1CCN(CCOC(=O)Cc2c(C)n(C(=O)c3ccc(Cl)cc3)c3ccc(OC)cc23)CC1)NC(=O)c1ccccc1` (stereo not drawn), the Potency entry in test [1], in test [14], in test [4], in test [12], in test [5] and in [7] was “inactive” throughout. Further, the Potency result in test [8] was “inactive”. Moreover, the Potency was 23.7 µM (active) in test [3]; 23.7 µM (active) in test [10]; 26.6 µM (active) in [11]; 29.8 µM (active) in test [6]; 19 µM (active) in [9].

As for `Clc1ccc2n[nH]nc2c1`, the Potency entry in test [1], in [3], in test [4], in test [10], in [11] and in test [12] was “inactive” throughout. The Potency result in test [5], in [13], in test [8] and in test [9] was “inactive” throughout.

Regarding `O=[N+]([O-])c1cc(Cl)c(Cl)c(Cl)c1Cl`, the Potency result in test [1], in test [14], in test [4], in test [10], in [11] and in test [12] was “inactive” each time. In addition, the Potency result in test [5], in test [8] and in test [9] was “inactive” throughout.

`CCCCCCCC[P+](CCCCCCCC)(CCCCCCCC)CCCCCCCC`: the Potency in [1] was 54.2 µM (active); in test [3], 9.63 µM (active); in test [4], 62.9 µM (active); in test [10], 1.92 µM (active); in [11], 3.83 µM (active); in test [12] it was 10.8 µM (active). Moreover, the Potency in [13] is 10.8 µM (active); in test [9], 3.45 µM (active). For the same compound, the Potency entry in test [5], in test [7] and in [8] was “inactive” in each case.

On to `Fc1ccc([C@@H]2CCNC[C@H]2COc2ccc3c(c2)OCO3)cc1`, for which the Potency entry in test [1], in [14], in [4], in test [10], in [11] and in [5] was “inactive” each time. The Potency entry in test [13] and in test [9] was “inactive” in each case.

Regarding `O=C(Nc1ccc(Oc2ccc(Cl)cc2)c(Cl)c1)c1cc(I)cc(I)c1O`, the Potency result in [1], in test [14], in [4], in test [10], in test [11] and in [12] was “inactive” each time. Also, the Potency result in test [5], in [7] and in [8] was “inactive” throughout.

In the case of `COC(=O)C1=C(C)NC(C)=C(C(=O)OCCc2ccc(N3CCN(C(c4ccccc4)c4ccccc4)CC3)cc2)C1c1cccc([N+](=O)[O-])c1` (stereo not drawn), the Potency entry in test [1], in test [3], in test [4], in [10], in test [11] and in test [13] was “inactive” throughout. Besides, the Potency result in test [9] was “inactive”.

Take `CN(C/C=C/C#CC(C)(C)C)Cc1cccc2ccccc12`: the Potency result in [1], in [14], in test [3], in test [4], in test [10] and in [11] was “inactive” each time. The Potency entry in [12], in [13], in [8] and in test [9] was “inactive” throughout.

Consider `CCCCCCCCCCCCCC[P+](CCCC)(CCCC)CCCC` (tested in a mixture with another compound), for which the Potency is 27.5 µM (active) in test [1]; 24.5 µM (active) in [3]; 19.4 µM (active) in [10]; 19.4 µM (active) in [11]; 17.3 µM (active) in [12]; 17.3 µM (active) in test [13]. Also, the Potency in test [9] is 15.6 µM (active). The Potency result in [4], in test [5] and in test [8] was “inactive” throughout.

Regarding `CCCCCCCCCCCC[N+](C)(C)CCCCCCCCCCCC`, the Potency in [1] was 43.3 µM (active); in [3], 27.3 µM (active); in test [4] it was 79.6 µM (active); in [10], 27.3 µM (active); in [11] it was 24.3 µM (active); in test [13], 27.3 µM (active). Further, the Potency in test [8] was 24.3 µM (active); in test [9], 21.9 µM (active). Further, the Potency entry in test [5] and in [7] was “inactive” throughout.

In the case of `CCCCCCCC/C=C\CCCCCCCCOCCO`, the Potency result in test [1], in test [4] and in test [5] was “inactive” in each case. Besides, the Potency in test [3] was 35.5 µM (active); in test [10], 25.1 µM (active); in [11], 31.6 µM (active); in test [13] it was 63.1 µM (active); in test [9], 28.4 µM (active).

The values are drawn from PubChem BioAssay (Tox21).
